PMC12136788
Positions count from the first letter of the chain named. The full ranking holds about 24,000 sequences; the median of “enrichment r” is about 0.99, and the highest 2% start at about 3.7. This excerpt belongs to a sample that is enriched for the highest values.

T1: UNK ZnF1-3 (human, UniProt Q9C0B0 31-174)
T1 sequence: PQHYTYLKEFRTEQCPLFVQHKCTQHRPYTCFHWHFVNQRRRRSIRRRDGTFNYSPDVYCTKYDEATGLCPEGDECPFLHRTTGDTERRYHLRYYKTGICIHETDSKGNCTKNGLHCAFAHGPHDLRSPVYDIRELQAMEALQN

B1: chr20:52835626:52835627:+_ENSG00000101132_ENST00000441080|hu_mus|FALSE|FALSE (ssRNA)
RNA: GGGAGUUCUACAGUCCGACGAUCUGCCUCGAGGUUUAUGUUGCUGCCAAAUUUCGCGUAUAGCUGCACCUUCAGGUCGGCUAACACCCGCUGGAUGGACGCCACUCUGGACUCUAAGGCAUCAAUCUCUUCUUGCAAAGUUUUCAACAGAGGAUUGAGCAUCA
B2: chr1:39494447:39494448:+_ENSG00000168653_ENST00000372967|hu_mus|hu_hu_hu_mus_False|48_48 (ssRNA)
RNA: GGGAGUUCUACAGUCCGACGAUCGCACCGAGCGGCGUUCUUAUAGGGCUGUUCUGCGCUUAGGAACAUAAAGUGCCGGUCCAGGCUAAGGCCGAACUUUUUCUGUAUGUCAAGGAAAGGCAUGGCUCUGCAGUGCCCUUGUCACAACAGAGGAUUGAGCAUCA
B3: chr2:131829505:131829506:-_ENSG00000152102_ENST00000409185|hu_mus|FALSE|FALSE (ssRNA)
RNA: GGGAGUUCUACAGUCCGACGAUCCGCUCCAGGGUACAUGUUAGGAGAAUAGGCAGGUGCUGCUGCAUAGCCCACAGGAAAACCAGCUGGAUAUCCAAUUCCUUUGGCAUUUGCAUAGGGAACGCCAGAAGACCCAGGGCUAUACAACAGAGGAUUGAGCAUCA
B4: chr12:55960871:55960872:-_ENSMUSG00000062929_ENSMUST00000078124|mus_hu|FALSE|FALSE (ssRNA)
RNA: GGGAGUUCUACAGUCCGACGAUCUACUAAUGUUUAAGACUGCUAUUAUCAAUUCCUAUUCCAAUUCAAUUUGCAAAAUAUAUUCAGAAAUAGUAGGUGAAAUGACUGUUCCGAAACAUCAGAAGUAUCAUUAAACUUUUAAAGCAACAGAGGAUUGAGCAUCA
B5: chr17:65336665:65336666:-_ENSG00000197170_ENST00000356126|hu_mus|FALSE|FALSE (ssRNA)
RNA: GGGAGUUCUACAGUCCGACGAUCACACAUGUCCUGUUUUUAUUACUAUCACGUGGCUGUCAGGUGAAUAAAAACAAAUAGUAUGAACACACUCAAGGAAAGCUGAGACACAAACCUUUCUGUCUUCAGACUGAAAAAAUGUUUCAACAGAGGAUUGAGCAUCA
B6: chr10:62229464:62229465:-_ENSMUSG00000020074_ENSMUST00000020268|mus_mus|FALSE|FALSE (ssRNA)
RNA: GGGAGUUCUACAGUCCGACGAUCCAGUUGAAAUGGUCUUGACAAAGGGAAAGCAUCCACCCAUGUAAACUGAGCAUCAAAAAAGUCACUAGGAAUAUAUAAGUUCUGAUAACGGCGCCUUAGUUCCAUCAUGUCACAACUGGGCAACAGAGGAUUGAGCAUCA
B7: chr10:33190432:33190433:-_ENSG00000150093_ENST00000302278|hu_mus|hu_hu_hu_mus_True|68_78 (ssRNA)
RNA: GGGAGUUCUACAGUCCGACGAUCUACAUUUUCCAAACCUGCAUGUGAAUAAAACCCUGGCAAUAUUGCCCUAAAGCUACCCUACUGUGACUAAGAUGCUGCUGCUGUGAGCUUGGUGUUGCAAAAUCCGCCUGAGUAGGAUUCCAACAGAGGAUUGAGCAUCA
B8: chr1:235506153:235506154:+_ENSG00000152904_ENST00000391855|hu_hu|FALSE|FALSE (ssRNA)
RNA: GGGAGUUCUACAGUCCGACGAUCCUACUCACCUAUUUACUGUUUCUGGAGAAUAACAAAUUUUUUAAAAGGUGGUAAGGCUAAAAGACAAAAAAAAGAUUAACUAAAAUAAGCUAUGAGGUCCAAUCAAGAAUGGCUUAACAUCAACAGAGGAUUGAGCAUCA
B9: chr10:123500321:123500322:-_ENSG00000107669_ENST00000369043|hu_mus|FALSE|FALSE (ssRNA)
RNA: GGGAGUUCUACAGUCCGACGAUCGAUAUGCUAAGAAACCACACAAAACUGGCAUUUGCAAAUGGAUAAAAAUAGGAUAGAUUGCUUGAAAGAAAACAUAAACAAUAAUUUUAUCUAAAUAAUUUUAAUUGAGUGACUAUAUUCCAACAGAGGAUUGAGCAUCA
B10: chr10:62229464:62229465:-_ENSMUSG00000020074_ENSMUST00000020268|mus_hu|FALSE|FALSE (ssRNA)
RNA: B6 RNA with U27C, C69U, A93U, U99C, G102A, C105U
B11: chr14:105707756:105707757:+_ENSMUSG00000053253_ENSMUST00000138283|mus_hu|motif|central (ssRNA)
RNA: GGGAGUUCUACAGUCCGACGAUCAUUUAUUUUUCUUAUAAAGGACAUUUGGUAUUCCCACAUUUUCUUAAAAUUUGUCCGGAAACAAAUUCUAUCUUUAACACUCACGUUUCUAAAUAUAUAUAUGUGUGUGUGUAUAUAUAUCAACAGAGGAUUGAGCAUCA
B12: chrX:71549762:71549763:+_ENSMUSG00000019087_ENSMUST00000019231|mus_mus|mus_mus_mus_hu_False|78_78 (ssRNA)
RNA: GGGAGUUCUACAGUCCGACGAUCAAACCCGUGUACUUCUUAUUGUUAGCACAACAUUCCCCCCCAACGAUAACGACAGCCAAGCAGGACAGACAGUUAAGUAGUACUUCCACACUCCCAAACUCAGGGAGCCCUAUAACCUUACAACAGAGGAUUGAGCAUCA
B13: chr1:120316058:120316059:+_ENSMUSG00000064302_ENSMUST00000049404|mus_mus|FALSE|FALSE (ssRNA)
RNA: GGGAGUUCUACAGUCCGACGAUCCACCAUGUGUGUCUGAAGAGCAGCUGGUAGGAUAUUAAAAGUCCAAUUUAAAUAACUAGUAGGCAAUAAAGGAGAGAGUGGCGGAGUGAUGAUCUACAACUGGGUCUGAAAUACUUCAUACAACAGAGGAUUGAGCAUCA
B14: chr1:58468927:58468928:-_ENSMUSG00000026034_ENSMUST00000148330|mus_mus|mus_mus_mus_hu_False|98_108 (ssRNA)
RNA: GGGAGUUCUACAGUCCGACGAUCAAUCUAUAAUUACUGAAAGAUGUACCUUAGCUAUGUACUUAAUGAACCAAAUUACCCAAACAAAAUAAACAUGGCAAUAUAAAAAUGUUAAGAAUUUACAAAGCUGUACAAAAUAACUUACAACAGAGGAUUGAGCAUCA
B15: chr2:121263671:121263672:+_ENSMUSG00000027248_ENSMUST00000028683|mus_mus|FALSE|FALSE (ssRNA)
RNA: GGGAGUUCUACAGUCCGACGAUCAAAACGACAGUAUAAAGGGGGCACAUUUAUUGUCACUGUUCCAAAUGUACAAAAAAAAUUAGAAAAUAACCCCCCAACUCAAUUCCCCCCACCCCCACAACAUUCUUCCCAACACAAAUACAACAGAGGAUUGAGCAUCA

biological target: T1, UNK ZnF1-3; experiment: nsRBNS (natural sequence RNA bind-n-seq); RBNS binding buffer (assumed for nsRBNS): 25 mM Tris pH 7.5, 150 mM KCl, 3 mM MgCl2, 0.01% Triton X-100, 500 ug/ml BSA, 20 U/ml SUPERase-In, 4 C; UNK is unkempt and MSI1 is Musashi-1; names of the RNAs are library labels; protein concentration not given here; high values mean tight binding

Binder	binding signal
B1	0.762 enrichment R
B2	0.888 enrichment R
B3	0.945 enrichment R
B4	0.797 enrichment R
B5	1.19 enrichment R
B6	3.38 enrichment R
B7	1.15 enrichment R
B8	5.06 enrichment R
B9	5.07 enrichment R
B10	6.32 enrichment R
B11	0.913 enrichment R
B12	1.31 enrichment R
B13	2.28 enrichment R
B14	1.97 enrichment R
B15	5.9 enrichment R
